Structures can show the parent of a compound that is named as a salt. ± gives the standard deviation of the averaged measurements.
What was measured:
Assay in all cases: growth (OD600 after 10 h); higher = more growth (less inhibition)
[1] = system: E. coli TESEC Alr+ wild-type control; details: compound 0.1 mM; raw OD600 reference: median of DMSO wells 0.241, cell-free background 0.041
Procedure: (§1)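 TESEC Mtb Alr E. coli, or the Alr+ wild-type control, in 384-well plates with Prestwick library compounds at 0.1 mM and 1% DMSO, across arabinose induction levels of 1E3 to 1E7 nM. Growth is read as OD600 after 10 h at 37 °C in triplicate biological replicates.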

E. coli TESEC Mtb Alr [2] = details: compound 0.1 mM
Procedure: as §1

E. coli TESEC Mtb Asd = details: compound 0.1 mM
Procedure: (§2)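 TESEC E. coli strains in which the native enzyme is deleted and replaced by arabinose-inducible Mtb Asd, DapB, CysH or TrpD, each grown in its selective medium. Strains were screened against the Prestwick library at 0.1 mM and 1% DMSO in 384-well format at low and high arabinose induction. Growth is read as OD600 after 10 h in triplicate.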

E. coli TESEC Mtb DapB = details: compound 0.1 mM
Procedure: as §2

E. coli TESEC Mtb Alr [3] = details: compound 0.1 mM; remark: listed apart in the source
Procedure: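 TESEC Mtb Alr E. coli (ΔaraC ΔtolC ΔentC Δalr ΔdadX, arabinose-inducible Mtb Alr) or the Alr+ wild-type control strain, grown in defined M9-fructose medium without D-alanine in 96-well plates with Prestwick library compounds at 0.1 mM and 1% DMSO. Low Alr induction is 0.1 µM arabinose and high induction is 10 mM arabinose.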

[4] = arabinose 1000 nM, raw OD600 reference: median of DMSO wells 0.294, cell-free background 0.041
[5] = arabinose 10000 nM, raw OD600 reference: median of DMSO wells 0.264, cell-free background 0.041
[6] = arabinose 100000 nM, raw OD600 reference: median of DMSO wells 0.201, cell-free background 0.041
[7] = arabinose 1000000 nM, raw OD600 reference: median of DMSO wells 0.193, cell-free background 0.041
[8] = arabinose 10000000 nM, raw OD600 reference: median of DMSO wells 0.146, cell-free background 0.041
[9] = arabinose induction (level): High, raw OD600 reference: median of DMSO wells 0.331, cell-free background 0.041
[10] = arabinose induction (level): Low, raw OD600 reference: median of DMSO wells 0.417, cell-free background 0.041
[11] = arabinose induction (level): High, raw OD600 reference: median of DMSO wells […], cell-free background 0.041
[12] = arabinose induction (level): Low, raw OD600 reference: median of DMSO wells 0.227, cell-free background 0.041
[13] = arabinose 100 nM, raw OD600 reference: median of DMSO wells 0.413, cell-free background 0.052
[14] = arabinose 10000000 nM, raw OD600 reference: median of DMSO wells […], cell-free background 0.052

| Compound | growth [1] | growth (E. coli TESEC Mtb Alr [2]; [4]) | growth (E. coli TESEC Mtb Alr [2]; [5]) | growth (E. coli TESEC Mtb Alr [2]; [6]) | growth (E. coli TESEC Mtb Alr [2]; [7]) | growth (E. coli TESEC Mtb Alr [2]; [8]) | growth (E. coli TESEC Mtb Asd; [9]) | growth (E. coli TESEC Mtb Asd; [10]) | growth (E. coli TESEC Mtb DapB; [11]) | growth (E. coli TESEC Mtb DapB; [12]) | growth (E. coli TESEC Mtb Alr [3]; [13]) | growth (E. coli TESEC Mtb Alr [3]; [14]) |
| --- | --- | --- | --- | --- | --- | --- | --- | --- | --- | --- | --- | --- |
| CC(=O)Nc1ccc(OCC(O)CNC(C)C)cc1 (stereo unspecified) [Practolol] | 0.244 ± 0.0047 | 0.307 ± 0.0096 | 0.257 ± 0.0077 | 0.229 ± 0.04 | 0.19 ± 0.016 | 0.145 ± 0.0028 | 0.408 ± 0.04 | 0.424 ± 0.027 | 0.177 ± 0.0065 | 0.22 ± 0.025 | 0.402 ± 0.014 | 0.361 ± 0.0065 |
| CO[C@@]1(NC(=O)Cc2cccs2)C(=O)N2C(C(=O)O)=C(COC(N)=O)CS[C@@H]21 [Cefoxitin sodium salt] | 0.0397 ± 0.00092 | 0.0385 ± 0.0017 | 0.0398 ± 0.0004 | 0.0383 ± 0.0013 | 0.03983 ± 0.00029 | 0.0389 ± 0.00036 | 0.0597 ± 0.0059 | 0.0593 ± 0.014 | 0.0512 ± 0.0019 | 0.0492 ± 0.0059 | 0.0456 ± 0.00026 | 0.052 ± 0.0013 |
| C#C[C@]1(O)CC[C@H]2[C@@H]3CCC4=CC(=O)CC[C@@H]4[C@H]3CC[C@@]21C [Norethindrone] | 0.196 ± 0.042 | 0.221 ± 0.017 | 0.221 ± 0.012 | 0.179 ± 0.012 | 0.1044 ± 0.00092 | 0.134 ± 0.0033 | 0.286 ± 0.041 | 0.362 ± 0.058 | 0.183 ± 0.0096 | 0.21 ± 0.042 | 0.397 ± 0.0089 | 0.233 ± 0.014 |
| C=CC[N@@+]12CC[C@@]34c5ccccc5N5/C=C6/[C@H]7C[C@H]8[C@@]9(CC[N@@+]8(CC=C)C/C7=C/CO)c7ccccc7N(/C=C(/[C@@H](C[C@@H]31)/C(=C\CO)C2)[C@H]54)[C@@H]69 [Alcuronium chloride] | 0.214 ± 0.0094 | 0.255 ± 0.004 | 0.162 ± 0.0017 | 0.13 ± 0.0075 | 0.115 ± 0.0062 | 0.155 ± 0.0016 | 0.159 ± 0.0074 | 0.184 ± 0.044 | 0.197 ± 0.027 | 0.196 ± 0.023 | 0.41 ± 0.013 | 0.351 ± 0.0099 |
| C[C@@H]1NC(=O)NC1=O [Methylhydantoin-5-(L)] | 0.236 ± 0.0048 | 0.292 ± 0.012 | 0.274 ± 0.005 | 0.182 ± 0.017 | 0.186 ± 0.0047 | 0.1457 ± 0.0013 | 0.427 ± 0.024 | 0.44 ± 0.036 | 0.192 ± 0.013 | 0.245 ± 0.022 | 0.411 ± 0.016 | 0.352 ± 0.014 |
| OCCN1C[C@H](O)[C@@H](O)[C@H](O)[C@H]1CO [Miglitol] | 0.243 ± 0.0029 | 0.285 ± 0.0045 | 0.26 ± 0.0085 | 0.204 ± 0.02 | 0.184 ± 0.0057 | 0.145 ± 0.0034 | 0.358 ± 0.084 | 0.42 ± 0.084 | 0.207 ± 0.031 | 0.223 ± 0.029 | 0.406 ± 0.011 | 0.324 ± 0.051 |
| Nc1ccn([C@@H]2CS[C@H](CO)O2)c(=O)n1 [Lamivudine] | 0.239 ± 0.0031 | 0.292 ± 0.011 | 0.262 ± 0.0097 | 0.211 ± 0.037 | 0.209 ± 0.0042 | 0.144 ± 0.0079 | 0.353 ± 0.0047 | 0.425 ± 0.021 | 0.18 ± 0.013 | 0.207 ± 0.016 | 0.407 ± 0.0069 | 0.357 ± 0.0056 |
| CCOc1ccc(Cc2nccc3cc(OCC)c(OCC)cc23)cc1OCC [Ethaverine hydrochloride] | 0.0471 ± 0.00059 | 0.0509 ± 0.0018 | 0.0528 ± 0.018 | 0.0664 ± 0.025 | 0.0659 ± 0.033 | 0.0686 ± 0.015 | 0.228 ± 0.0076 | 0.1635 ± 0.0016 | 0.156 ± 0.0076 | 0.165 ± 0.017 | 0.403 ± 0.0076 | 0.0633 ± 0.0024 |
| NC(=O)c1ccc[n+]([C@@H]2O[C@H](COP(=O)([O-])OP(=O)(O)OC[C@H]3O[C@@H](n4cnc5c(N)ncnc54)[C@H](O)[C@@H]3O)[C@@H](O)[C@H]2O)c1 [Nadide] | 0.282 ± 0.006 | 0.363 ± 0.018 | 0.339 ± 0.0072 | 0.238 ± 0.031 | 0.245 ± 0.0026 | 0.175 ± 0.0086 | 0.428 ± 0.012 | 0.441 ± 0.0097 | 0.21 ± 0.0067 | 0.216 ± 0.02 | 0.415 ± 0.025 | 0.416 ± 0.0063 |
| CC[C@H]1OC(=O)[C@H](C)[C@@H](O[C@H]2C[C@@](C)(OC)[C@@H](O)[C@H](C)O2)[C@H](C)[C@@H](O[C@@H]2O[C@H](C)C[C@H](N(C)C)[C@H]2O)[C@](C)(O)C[C@@H](C)/C(=N\OCOCCOC)[C@H](C)[C@@H](O)[C@]1(C)O [Roxithromycin] | 0.0423 ± 0.0011 | 0.0412 ± 0.00062 | 0.04067 ± 0.00015 | 0.0421 ± 0.0001 | 0.04023 ± 0.00015 | 0.0439 ± 0.002 | 0.0582 ± 0.0066 | 0.205 ± 0.25 | 0.0507 ± 0.0027 | 0.0505 ± 0.00097 | 0.0564 ± 0.0015 | 0.0513 ± 0.00036 |
| CC(=O)OCC(=O)NCCCOc1cccc(CN2CCCCC2)c1 [Roxatidine Acetate HCl] | 0.241 ± 0.013 | 0.302 ± 0.0074 | 0.265 ± 0.008 | 0.212 ± 0.024 | 0.186 ± 0.0084 | 0.139 ± 0.0026 | 0.29 ± 0.046 | 0.389 ± 0.023 | 0.185 ± 0.016 | 0.186 ± 0.0097 | 0.408 ± 0.0076 | 0.3569 ± 0.0035 |
| CC(=O)CCCCn1c(=O)c2c(ncn2C)n(C)c1=O [Pentoxifylline] | 0.2306 ± 0.0011 | 0.276 ± 0.0075 | 0.2728 ± 0.0025 | 0.203 ± 0.013 | 0.187 ± 0.0042 | 0.134 ± 0.0031 | 0.297 ± 0.079 | 0.387 ± 0.029 | 0.2 ± 0.024 | 0.207 ± 0.019 | 0.431 ± 0.0088 | 0.363 ± 0.006 |
| CN(C)[C@@H]1C(=O)C(C(N)=O)=C(O)[C@@]2(O)C(=O)C3=C(O)c4c(O)ccc(Cl)c4[C@@H](O)[C@H]3C[C@@H]12 [Demeclocycline hydrochloride] | 0.0424 ± 0.00081 | 0.0502 ± 0.0039 | 0.0459 ± 0.0013 | 0.0479 ± 0.0019 | 0.0435 ± 0.00079 | 0.0452 ± 0.0007 | 0.0573 ± 0.0014 | 0.0773 ± 0.029 | 0.0577 ± 0.0035 | 0.0559 ± 0.002 | 0.0561 ± 0.0037 | 0.05407 ± 0.00042 |

Reference: the supplement of paper PMC9262897, “Low-cost anti-mycobacterial drug discovery using engineered E. coli” (Nature Communications, 2022)
